The full list was thinned out, with hits kept by preference.
Tgondii IFNg – blocks Toxoplasma gondii growth in the presence of IFN-gamma. Toxoplasma gondii growth in IFN-gamma-treated host cells; stronger effect = lower value. activity change, negative = inhibition, % (no concentration beside the values). hit rate 3.8% among 69,000. AID 1259416; in the data active means activity change below about -70%, passing the limit was not always enough;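 further: host cells are HeLa cells infected with Toxoplasma gondii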
Large screens that a line does not name were inactive; ! = not active in a repeat.

O=C(NC(=S)Nc1ccc2c(c1)CCC2)c1ccccc1	none
Cc1cc(C)cc(NC(=O)C(=O)NCCc2sc(-c3cccc(C)c3)nc2C)c1	none
Cc1onc(-c2ccccc2)c1CNC(=O)Nc1csc2ccccc12	Tgondii IFNg -98.2
C[C@@H]1CN([C@H](C)CO)C(=O)c2cccc(NS(C)(=O)=O)c2O[C@@H]1CN(C)Cc1ccc(-c2ccccc2)cc1	none
O=C(CN1C(=O)CCc2cc(Br)ccc21)N1CCN(c2ncccn2)CC1	none
CCCc1cc(C(=O)NC2CCC(n3cnnc3)CC2)ccn1 (stereo not drawn)	none
O=C(CC1COCCN1)NCc1ccc(-c2ccccn2)s1 (stereo not drawn)	none
OCCOCCN1CCN(C(c2ccccc2)c2ccc(Cl)cc2)CC1 (stereo not drawn)	Tgondii IFNg -97!
Cc1nccc(-c2cccc(-n3ccnc3-c3ccccc3OCCO)c2)n1	none
Cc1cnn(Cc2nc(-c3ccc(NC(=O)c4ccc(Cl)cc4)cc3)oc2C)c1	Tgondii IFNg -87
CCc1ccc(-n2nnc(C(=O)N3CCC(N4CCCCC4)CC3)c2-c2ccncc2)cc1	none
C[C@@H]1CN([C@@H](C)CO)C(=O)Cc2cc(NS(=O)(=O)c3ccc(Cl)cc3)ccc2O[C@H]1CN(C)C(=O)Nc1ccc(C(F)(F)F)cc1	none
CCC(=O)N(Cc1ccc(C)cc1)Cc1cc2cccc(C)c2n2nnnc12	none
C[C@@H]1CN([C@H](C)CO)C(=O)Cc2cc(NC(=O)C3CCCCC3)ccc2O[C@H]1CN(C)Cc1ccc(Cl)c(Cl)c1	Tgondii IFNg -72
CCc1nc(OCC(=O)Nc2ccc(C)c(F)c2)c2ccccc2n1	none
CNC(=O)c1ccc(-c2nc(CN3CCN(C(=O)Nc4ccc(F)cc4F)CC3)c(C)o2)cc1	none
COC(=O)[C@@H]1C[C@H](NC(=O)c2ccc(-c3ccccc3)[nH]2)CN1C	none
COC(=O)c1ccc(C(=O)OC)c(NC(=O)N2CCC3(CC2)Nc2ccccc2-n2cccc23)c1	none
Cc1cccc(NC(=O)Cn2c(=O)ccc3cc(S(=O)(=O)N4CCCC4)ccc32)c1	none
CCN1CCOCC12CCN(c1ccc(C#N)cc1)CC2	none
CN(C)C(=O)N[C@H]1CN(C2CCOCC2)C2CCCOC21 (stereo partly drawn)	none
CC[C@H]1CN(C(=O)c2sc(C)nc2-c2ccccc2)CC[C@@]1(C)O	none
Cc1nc(-c2cccc(F)c2)sc1CCNC(=O)c1ccc(Br)cc1	none
CC1=CC(C)(C)N(C(=O)c2ccccc2)c2ccc(OC(=O)c3ccccc3)cc21	none
Cc1ccc(Nc2nc(C(=O)Nc3ccc(Cl)cc3)nc3ccccc23)cc1	none
O=C1CN(/N=C/c2ccc(-c3ccc([N+](=O)[O-])cc3)o2)C(=O)N1	Tgondii IFNg -75.8
Cc1cnc(-n2cnnc2)c(-c2cc(O)cc(CCC3CCCCN3)c2)c1 (stereo not drawn)	none
Cc1oc(-c2ccc(NC(=O)c3ccc(Cl)cc3)cc2)nc1Cn1cccn1	Tgondii IFNg -85
Cc1ccc(C2(O)CCN(C(=O)C3CCOC3)CC2)nc1 (stereo not drawn)	none
O=C(CSc1nnc(-c2ccsc2)c(-c2ccsc2)n1)c1ccc(F)cc1	none
CC1(C)CC(=O)c2c(nc3ccccc3c2N)C1	none
COc1cc(NC(C)CCCN)c2ncccc2c1 (stereo not drawn)	none
COc1ccc(C(=O)N(C2CCCC2)C2(C(=O)NCc3ccccc3)CCN(C(C)=O)CC2)cc1	none
CCc1ccccc1NC(=O)c1c(O)c2cccnc2n(-c2cccc(F)c2)c1=O	Tgondii IFNg -104
CC(C)Oc1ccc2c(=O)c(-c3ccccc3)coc2c1	none
N[C@@H](CCC(=O)N[C@@H](CS[NH2+][O-])C(=O)NCC(=O)O)C(=O)O	none
COc1cc(NS(C)(=O)=O)ccc1Cc1c2ccccc2nc2ccccc12	Tgondii IFNg -83.3
CCOc1ccc(-c2cnc(C3CCCNC3)[nH]2)cc1OCC (stereo not drawn)	none
O=C(Sc1ccc(Cl)cc1)c1ccc(-c2cccs2)s1	Tgondii IFNg -104
Cc1cccc(OCC(=O)N2CCC3(CC2)Nc2ccc(C)c(C)c2-n2cccc23)c1	none
OCCn1ccnc1-c1cccc(Oc2ccccc2)c1	none
CCCS(=O)(=O)N1CCc2onc(Cn3cccc3)c2C1	none
COc1ccc(-c2nc3c(s2)CN(S(=O)(=O)Cc2ccccc2)CC3)cc1OC	none
COc1ccc(CCN2C[C@@H]3CCN(C(=O)c4cnc(C)cn4)CC[C@H]3S2(=O)=O)cc1	none
COc1cc2c(cc1CN1CCOC(CN)C1)OCCCO2 (stereo not drawn)	none
Fc1ccc(NC(=S)Nc2ccccc2Cl)cc1	none
C[C@H]1CN([C@@H](C)CO)C(=O)Cc2cc(NC(=O)C3CCCCC3)ccc2O[C@H]1CN(C)Cc1ccc(Cl)c(Cl)c1	none
O=C(c1csc(-c2ccc(N3CCCC3)nc2)n1)N1CCC2(CC1)OCCO2	none
CC(C)Cn1c(CN(C)Cc2ncc[nH]2)nc2ccccc21	Tgondii IFNg -83.7
